Data on 4 compounds can be found in PubChem BioAssay (NCI).

Test systems include NCI-H23 lung; NCI-H226 lung; NCI-H322M lung; HOP-62 NSCLC; NCI-H460 lung; HOP-92 NSCLC; NCI-H522 lung; A549/ATCC NSCLC; 786-0 renal; COLO 205 colon; DU-145 prostate; K-562 leukemia; MALME-3M melanoma; MDA-MB-231 breast; RXF 393 renal; SF-268 CNS; SF-295 CNS; SF-539 CNS; UACC-257 melanoma; M14 melanoma.
What all share (assay): NCI-60 one-dose screen, 48 h (100 = growth as untreated, 0 = no growth, -100 = all killed)
Conditions in all cases: 10 µM unless noted

“And” between values parts separate entries of the source, which are not always exact repeats. Equal entries are not always repeated. The panel holds about 83,000 compounds, 20% with a hit somewhere; the sample as a whole holds those more often.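 Interpretation: 100, growth as untreated; towards 0, rising growth inhibition; 0, no net growth; 0 to -100, cell death. Compounds scoring below 10 were considered active.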 The source made the active and inactive calls.

As for `Cn1c(=O)n(-c2ccc(C(C)(C)C#N)cc2)c2c3cc(-c4cnc5ccccc5c4)ccc3ncc21`, the growth is 7.45% (active) and 15.4% (inactive) in the assay with NCI-H23 lung; 7.02% (active) and 9.42% (active) with NCI-H226 lung; 1.14% (active) and -0.589% (active) in the assay with NCI-H322M lung; 1.69% (active) and 3.34% (active) in the assay with HOP-62 NSCLC; 3.03% (active) and -9.04% (active) with NCI-H460 lung; -4.42% (active) in the assay with HOP-92 NSCLC. The growth in the assay on NCI-H522 lung was 2.87% (active) and -9.46% (active); in the assay with A549/ATCC NSCLC, 0.549% (active) and -9.22% (active); in the assay on 786-0 renal, 0.54% (active) and -4.76% (active); with COLO 205 colon, -25% (active) and -3.99% (active); in the assay with DU-145 prostate, 15.3% (inactive) and 6.2% (active); in the assay on K-562 leukemia, 10.2% (inactive) and 10.6% (inactive). Moreover, the growth was -14.1% (active) and -14.8% (active) in the assay on MALME-3M melanoma; 19.3% (inactive) and 20% (inactive) in the assay with MDA-MB-231 breast; -22.6% (active) and -17.3% (active) in the assay on RXF 393 renal; 11.2% (inactive) and 7.46% (active) in the assay with SF-268 CNS; -20.4% (active) and -4.51% (active) in the assay with SF-295 CNS; -30.1% (active) and -17.4% (active) in the assay on SF-539 CNS. In addition, the growth was -9.78% (active) and -14.4% (active) in the assay on UACC-257 melanoma; 7.18% (active) and 0.962% (active) in the assay with M14 melanoma.

As for `CCN1CCN(CCNc2nccc(-c3c(-c4cccc(O)c4)nc4sccn34)n2)S1(=O)=O`, the growth with NCI-H23 lung was 87.1% (inactive) and 88.3% (inactive); in the assay on NCI-H226 lung, 98.9% (inactive) and 99.1% (inactive); in the assay on NCI-H322M lung, 66% (inactive) and 68.3% (inactive); with HOP-62 NSCLC, 120% (inactive) and 92.2% (inactive); with NCI-H460 lung it was 52.7% (inactive) and 47.9% (inactive); in the assay on HOP-92 NSCLC, 32.2% (inactive). Moreover, the growth was 67% (inactive) and 63.1% (inactive) with NCI-H522 lung; 86% (inactive) and 70.1% (inactive) in the assay on A549/ATCC NSCLC; 94.2% (inactive) and 64.3% (inactive) in the assay with 786-0 renal; 24.5% (inactive) and 28.1% (inactive) in the assay with COLO 205 colon; 67.1% (inactive) and 55.1% (inactive) in the assay on DU-145 prostate; 69.6% (inactive) and 62.7% (inactive) with K-562 leukemia. Moreover, the growth in the assay on MALME-3M melanoma is -11.1% (active) and -23.5% (active); in the assay on MDA-MB-231 breast, 64.7% (inactive) and 68.3% (inactive); in the assay with RXF 393 renal it was 42.8% (inactive) and 61.8% (inactive); with SF-268 CNS it was 86.2% (inactive); in the assay with SF-295 CNS, 93.3% (inactive) and 98.9% (inactive); in the assay on SF-539 CNS it was 89.7% (inactive) and 87.3% (inactive). Moreover, the growth with UACC-257 melanoma is 1.33% (active) and -7.98% (active); in the assay on M14 melanoma it was 5.92% (active) and 8.15% (active).

For the compound `CC(=O)NC(Cc1ccccc1)C(=O)Oc1ccc2ccccc2c1` (stereo not given), the growth in the assay with NCI-H23 lung is 95.9% (inactive) and 86.5% (inactive); in the assay on NCI-H226 lung, 101% (inactive) and 106% (inactive); in the assay with NCI-H322M lung, 124% (inactive) and 108% (inactive); with HOP-62 NSCLC it was 96.9% (inactive) and 94.7% (inactive); with NCI-H460 lung, 106% (inactive) and 107% (inactive); in the assay on HOP-92 NSCLC, 78% (inactive) and 84.9% (inactive). In addition, the growth in the assay with NCI-H522 lung is 98.2% (inactive); with A549/ATCC NSCLC, 94.7% (inactive) and 102% (inactive); in the assay on 786-0 renal, 110% (inactive); in the assay on COLO 205 colon, 93.3% (inactive) and 105% (inactive); in the assay on DU-145 prostate, 107% (inactive) and 109% (inactive); in the assay on K-562 leukemia it was 106% (inactive) and 113% (inactive). In addition, the growth was 109% (inactive) with MALME-3M melanoma; 104% (inactive) and 103% (inactive) with MDA-MB-231 breast; 113% (inactive) and 115% (inactive) in the assay on RXF 393 renal; 100% (inactive) with SF-268 CNS; 113% (inactive) with SF-295 CNS; 91.6% (inactive) and 90% (inactive) in the assay on SF-539 CNS. In addition, the growth in the assay with UACC-257 melanoma is 104% (inactive) and 116% (inactive); with M14 melanoma, 109% (inactive) and 118% (inactive).

For the compound `COc1cc(-c2nccc3cc4c(cc23)OCO4)cc(OC)c1OC`, the growth in the assay with NCI-H23 lung was 56.9% (inactive) and 46.7% (inactive); in the assay on NCI-H226 lung, 62.9% (inactive) and 49.7% (inactive); in the assay with NCI-H322M lung, 66.1% (inactive) and 71.6% (inactive); in the assay on HOP-62 NSCLC, 38.1% (inactive) and 39.4% (inactive); in the assay with NCI-H460 lung it was 18.1% (inactive) and 14.8% (inactive); in the assay on HOP-92 NSCLC it was 58.3% (inactive). The growth in the assay on NCI-H522 lung is -0.618% (active); in the assay on A549/ATCC NSCLC, 46.6% (inactive) and 38.9% (inactive); in the assay with 786-0 renal, 38.6% (inactive) and 66.7% (inactive); with COLO 205 colon it was 11.2% (inactive) and -13.8% (active); in the assay on DU-145 prostate it was 51.9% (inactive) and 30.2% (inactive); with K-562 leukemia, 13.4% (inactive) and 21% (inactive). Further, the growth is 62.2% (inactive) and 44.7% (inactive) in the assay with MALME-3M melanoma; 40.3% (inactive) and 48.9% (inactive) in the assay on MDA-MB-231 breast; 6.69% (active) and 22.1% (inactive) in the assay with RXF 393 renal; 43.8% (inactive) and 40.6% (inactive) in the assay on SF-268 CNS; 19.2% (inactive) and 15.7% (inactive) with SF-295 CNS; 19.9% (inactive) and 18.8% (inactive) with SF-539 CNS. The growth with UACC-257 melanoma is 52.8% (inactive) and 39.3% (inactive); with M14 melanoma it was 14% (inactive) and 23.1% (inactive).
